From PubChem BioAssay (Tox21) come the findings set out here.

A short description of assay [1]: qHTS assay for small molecule agonists of the p53 signaling pathway (AID 651631; calls by dose curve; also: nearly all actives have a fitted effect of over 15% in size; also: potency is read from the fitted curve at half-maximal effect). Summed up:
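Quantitative high-throughput format: 4,000 p53RE-bla HCT-116 cells/well, 5 h pre-incubation, 16 h compound exposure at 37 °C, 2 h room-temperature substrate step, fluorescence intensity measured.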

Assay [2] in a line: qHTS assay for small molecules that induce genotoxicity in human embryonic kidney cells expressing luciferase-tagged ATAD5 (AID 651632). Also: nearly all actives have a fitted effect of over 15% in size. Also: potency is read from the fitted curve at half-maximal effect. Summed up:
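Genotoxicity read-out via ATAD5-luciferase: HEK293T cells, 16 hr compound incubation at 37C, Amplite detection.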

A short description of assay [3]: qHTS assay for small molecule agonists of the p53 signaling pathway - cell viability (AID 651633; calls by dose curve; also: nearly all actives have a fitted effect of over 30% in size; also: potency is read from the fitted curve at half-maximal effect). Put shortly:
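p53RE-bla cells were treated with compound for 16 hours at 37 C. Cytotoxicity was then measured as CellTiter-Glo luminescence after 30 min at room temperature.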

A short description of assay [4]: qHTS assay for small molecules that induce genotoxicity in human embryonic kidney cells expressing luciferase-tagged ATAD5 - cell viability (AID 651634; calls by dose curve; also: nearly all actives have a fitted effect of over 25% in size; also: potency is read from the fitted curve at half-maximal effect). Put shortly:
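Live-cell protease activity (CellTiter-Fluor, fluorescence) indicates viability. HEK293T cells with luciferase-tagged ATAD5; 15.5 hr compound treatment at 37C.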

Assay [5] can be described thus: qHTS assay for small molecule disruptors of the mitochondrial membrane potential - cell viability (AID 720634; calls by dose curve;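 also: human HepG2 liver cancer cells; series mostly up to about 83 µM; nearly all actives have a fitted effect of over 20% in size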). Put shortly: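 Human hepatoma HepG2 cells were treated for 1 hr with test chemicals, then given m-MPI dye and CellTiter-Glo. Cell viability reflects luminescence proportional to cellular ATP.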
Assay [6] can be described thus: qHTS assay for small molecule disruptors of the mitochondrial membrane potential (AID 720635). Also: potency is read from the fitted curve at half-maximal effect. Put shortly:
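HepG2 cells exposed to compound 1 hr at 37C, then Mito-MPS dye 30 min. Ratio read of aggregate (540/590 nm) versus monomer (490/535 nm) fluorescence.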

A short description of assay [7]: qHTS assay to test for compound auto fluorescence at 590 nm (red) in HepG2 cells (AID 720674). Summed up:
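Fluorescence at 590 nm emission following 540 nm excitation was recorded from HepG2 wells one hour after compound transfer, with DMSO-only wells as vehicle and Rose Bengal sodium equivalency as the scale.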

A short description of assay [8]: qHTS assay to test for compound auto fluorescence at 535 nm (green) in HepG2 cells (AID 720675).
Assay [9] can be described thus: qHTS assay to test for compound auto fluorescence at 460 nm (blue) in HEK293 cells (AID 720678). Summed up:
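Triamterene serves as the blue fluorophore standard. Compound signal at 405/460 nm is read in HEK293 wells (2,000 cells, 10% dialyzed FBS) after overnight treatment at 37C.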

The nature of assay [10]: qHTS assay to test for compound auto fluorescence at 590 nm (red) in HEK293 cells (AID 720679). Put shortly: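 We plated HEK293 cells in 10% dialyzed FBS medium, let them adhere for 4-5 hr, then added 23 nL compound. Overnight at 37C and 5% CO2 preceded fluorescence measurement at 540/590nm.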
Assay [11] can be described thus: qHTS assay to test for compound auto fluorescence at 535 nm (green) in HEK293 cells (AID 720680).
Assay [12] in a line: qHTS assay to test for compound auto fluorescence at 460 nm (blue) in HEK293 cell free culture (AID 720681). Put shortly: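 Compounds were added to cell-free DMEM with 10% FBS and fluorescence read directly. The blue channel used 405 nm excitation and 460 nm emission, with triamterene as the reference fluorophore.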
Assay [13] in a line: qHTS assay to test for compound auto fluorescence at 535 nm (green) in HEK293 cell free culture (AID 720682). Put shortly: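 Measurement is a direct plate read of green fluorescence (485 nm in, 535 nm out) after compound addition to serum-supplemented DMEM lacking cells, with fluorescein used to express intensities.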
Assay [14] is described as follows: qHTS assay to test for compound auto fluorescence at 590 nm (red) in HEK293 cell free culture (AID 720683). Put shortly: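 Cell-free wells of DMEM with 10% FBS received compound, and intrinsic fluorescence was read at excitation/emission 540/590 nm. Values expressed as equivalence to Rose Bengal sodium.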
A short description of assay [15]: qHTS assay to test for compound auto fluorescence at 590 nm (red) in HepG2 cell free culture (AID 720684). Put shortly:
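Compounds are added to culture medium (MEM, 10% FBS) lacking cells, then fluorescence is read at excitation 540 nm, emission 590 nm, with Rose Bengal sodium as the equivalency standard.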

Assay [16] in a line: qHTS assay to test for compound auto fluorescence at 460 nm (blue) in HepG2 cell free culture (AID 720685). Put shortly: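 Compound (23 nL) or DMSO pinned into cell-free MEM with 10% FBS; blue fluorescence read at 405/460 nm excitation/emission, expressed as auto-fluorescence equivalency to triamterene.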
A short description of assay [17]: qHTS assay to test for compound auto fluorescence at 535 nm (green) in HepG2 cell free culture (AID 720686).
Assay [18] in a line: qHTS assay to test for compound auto fluorescence at 460 nm (blue) in HepG2 cells (AID 720687). Put shortly:
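HepG2 cells in MEM with 10% FBS, attached overnight at 37 C, were exposed to compound or DMSO for 1 hr at 37 C, 5% CO2. Blue fluorescence was read at 405/460 nm, with triamterene as reference fluorophore.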

In assay [19] the target is Glucocorticoid receptor (Homo sapiens) (UniProt P04150). The assay can be described thus: qHTS assay to identify small molecule agonists of the glucocorticoid receptor (GR) signaling pathway (AID 720691; active = well fitted activation curve with a large enough effect in the signal ratio in the repeat runs, not every such curve was filed as active; the % refers to the signal ratio). Put shortly:
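Beta-lactamase reporter activity, read as fluorescence intensity, was measured in GR-bla HeLa cells exposed to compounds for 18 h at 37 C and then loaded with LiveBLAzer B/G FRET substrate for 2 h at room temperature.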

The target is the same in assay [20]. The experiment in a line: qHTS assay to identify small molecule antagonists of the glucocorticoid receptor (GR) signaling pathway (AID 720692; active = well fitted inhibition curve with a large enough effect in the signal ratio in the repeat runs, not every such curve was filed as active; the % refers to the signal ratio). Put shortly: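 Fluorescence from cleaved LiveBLAzer B/G FRET substrate reports GRE-driven beta-lactamase in HeLa cells; compounds are tested against 5 nM dexamethasone (final) over 18 h at 37 C, substrate incubation 2 h at room temperature.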

Inconclusive results are not listed. Calls of active or inactive are those of the source. Unless noted, calls follow the shape of the dose curve; as a rule, active = well fitted curve in the direction sought with a large enough effect in the repeat runs; inconclusive = weak or mixed curves; inactive = no such curve, though single readings can be large; an effect the other way counts as inactive or inconclusive.

Sequence of Glucocorticoid receptor (Homo sapiens) (P04150 whole entry, looked up): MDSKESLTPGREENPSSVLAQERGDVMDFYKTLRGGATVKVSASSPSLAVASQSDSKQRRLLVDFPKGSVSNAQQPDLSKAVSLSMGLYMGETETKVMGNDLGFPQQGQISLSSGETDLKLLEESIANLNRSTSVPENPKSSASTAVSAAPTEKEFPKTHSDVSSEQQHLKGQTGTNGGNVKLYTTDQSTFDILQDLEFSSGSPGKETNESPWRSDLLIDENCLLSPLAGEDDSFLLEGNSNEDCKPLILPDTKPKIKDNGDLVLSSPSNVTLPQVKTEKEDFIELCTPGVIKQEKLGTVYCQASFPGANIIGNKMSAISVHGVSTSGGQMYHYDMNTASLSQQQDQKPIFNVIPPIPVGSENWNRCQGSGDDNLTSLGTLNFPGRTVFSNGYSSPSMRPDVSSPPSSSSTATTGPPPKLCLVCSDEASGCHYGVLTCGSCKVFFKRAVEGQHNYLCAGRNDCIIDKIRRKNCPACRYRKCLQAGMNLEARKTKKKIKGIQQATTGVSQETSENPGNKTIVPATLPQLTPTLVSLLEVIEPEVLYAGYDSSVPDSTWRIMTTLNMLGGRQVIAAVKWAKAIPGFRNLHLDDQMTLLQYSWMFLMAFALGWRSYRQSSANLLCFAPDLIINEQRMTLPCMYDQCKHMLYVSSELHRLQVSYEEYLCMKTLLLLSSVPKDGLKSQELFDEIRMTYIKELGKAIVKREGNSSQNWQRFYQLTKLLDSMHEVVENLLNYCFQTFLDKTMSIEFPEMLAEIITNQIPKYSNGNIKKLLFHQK

In the case of `O=C(O)c1ccc(OCCCOc2ccc(C(=O)O)cc2)cc1`, the Potency entry in assay [1], in assay [2], in [3], in assay [4], in [5] and in assay [6] was “inactive” each time. Besides, the Potency result in assay [9], in assay [12], in assay [16] and in [18] was “inactive” throughout. Further, the molecule was called inactive in assay [7], in [8], in assay [10], in [11], in [13] and in assay [14]. Moreover, the outcome in assay [15] and in assay [17] was inactive.
Consider `Cc1cc2c(OCC(CNC(C)(C)C)OC(=O)c3ccccc3)cccc2[nH]1` (centres undefined), for which the Potency result in assay [1], in assay [2], in [3], in [4], in assay [5] and in assay [9] was “inactive” each time. In addition, the Potency entry in [12], in assay [16], in assay [18] and in assay [19] was “inactive” throughout. The molecule was called inactive in assay [7], in assay [8], in assay [10], in assay [11], in assay [13] and in [15]. Moreover, the molecule was classed as inactive in [17].
`O=C(/C=C/c1ccc(O)c(O)c1)O[C@@H]1C[C@@](OC(=O)/C=C/c2ccc(O)c(O)c2)(C(=O)O)C[C@@H](O)[C@@H]1O`: the Potency entry in assay [1], in assay [2], in [3], in assay [4], in [5] and in assay [9] was “inactive” in each case. Besides, the Potency result in assay [12], in assay [16], in assay [18], in assay [19] and in assay [20] was “inactive” each time. The molecule was called inactive in assay [7], in assay [8], in [10], in [11], in [13] and in assay [14]. Moreover, the molecule was called inactive in assay [15] and in assay [17].
As for `CC(C)=CCC/C(C)=C/CC/C(C)=C/CCC(=O)OC/C=C(\C)CCC=C(C)C`, the Potency entry in assay [1], in assay [2], in assay [3], in assay [4], in [5] and in assay [9] was “inactive” each time. Also, the Potency result in assay [12], in [16], in assay [18] and in assay [19] was “inactive” each time. For the same molecule, the molecule was called inactive in [7], in assay [8], in assay [10], in assay [11], in [13] and in [15].
On to `CC(C)C[C@H](NC(=O)[C@H](CCc1ccccc1)NC(=O)CN1CCOCC1)C(=O)N[C@@H](Cc1ccccc1)C(=O)N[C@@H](CC(C)C)C(=O)[C@@]1(C)CO1`, for which the Potency is 66.8 nM (active) in assay [1], 106 nM (active) in [2], 335 nM (active) in [3] and 211 nM (active) in assay [4]. For the same molecule, the Potency entry in [5], in assay [9], in assay [12], in assay [16] and in assay [18] was “inactive” in each case. For the same molecule, the molecule was classed as inactive in assay [7], in assay [10], in assay [11], in [13], in [14] and in [15]. In addition, the call in [17] was inactive.
As for `O=C1NCCN1CCO`, the Potency entry in [1], in assay [2], in [3], in [4], in [5] and in assay [6] was “inactive” each time. Moreover, the Potency result in assay [9], in assay [12], in assay [16] and in [18] was “inactive” throughout. In addition, the molecule was classed as inactive in assay [8], in assay [11], in assay [13], in assay [14], in [15] and in [17].
Take `CCOC(=O)c1ccc(OCCN2C[C@H](O)[C@@H](O)[C@H](O)[C@H]2CO)cc1`: the Potency entry in [1], in assay [2], in assay [3], in assay [4], in [5] and in assay [6] was “inactive” each time. For the same molecule, the Potency result in [9], in [12], in assay [16], in [18], in assay [19] and in assay [20] was “inactive” each time. Besides, the molecule was called inactive in [8], in assay [10], in assay [11], in assay [13], in assay [14] and in [15]. Moreover, in [17], the result was inactive.
Consider `O=C=Nc1cccc(C(F)(F)F)c1`, for which the Potency entry in assay [1], in [2], in assay [3], in [4], in assay [9] and in assay [12] was “inactive” throughout. Moreover, the Potency result in assay [16], in assay [18] and in assay [19] was “inactive” each time. For the same molecule, the Potency in assay [6] is 2150 nM (active). The outcome in [7], in assay [8], in assay [10], in assay [11], in [13] and in [14] was inactive. The result in assay [15] and in [17] was inactive.
